Bioassay records: PubChem BioAssay, several laboratories
LYPLA2 inh = blocks human lysophospholipase 2, a PME1 counter-screen; inhibition, % at 5.9 µM; O95372; recombinant LYPLA2, FP-Rh probe fluorescence polarization; actives 0.38% (n = 320,000);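 active = inhibition above the screen-wide mean plus 3 SD, limit set per campaign, cut at about 26% in these data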
EBNA-1 inhibitor = blocks EBNA-1 binding to DNA. EBNA-1 DNA binding, fluorescence polarization. inhibition, % at 14.8 µM. actives 0.34% (n = 300,000). AID 1950; in the data active = inhibition above about 28%
LANA-H2B inh = blocks KSHV LANA binding to histone H2A/H2B. Q9QR71. cell-free LANA-H2A/H2B peptide, fluorescence polarization. inhibition, % (concentration not given with the values). actives 0.6% (n = 320,000). AID 2629; in the data active = inhibition mostly above about 10%, no sharp cut-off; inactive = mostly below about 6.7%
Target sequence (Q9QR71 whole entry, looked up): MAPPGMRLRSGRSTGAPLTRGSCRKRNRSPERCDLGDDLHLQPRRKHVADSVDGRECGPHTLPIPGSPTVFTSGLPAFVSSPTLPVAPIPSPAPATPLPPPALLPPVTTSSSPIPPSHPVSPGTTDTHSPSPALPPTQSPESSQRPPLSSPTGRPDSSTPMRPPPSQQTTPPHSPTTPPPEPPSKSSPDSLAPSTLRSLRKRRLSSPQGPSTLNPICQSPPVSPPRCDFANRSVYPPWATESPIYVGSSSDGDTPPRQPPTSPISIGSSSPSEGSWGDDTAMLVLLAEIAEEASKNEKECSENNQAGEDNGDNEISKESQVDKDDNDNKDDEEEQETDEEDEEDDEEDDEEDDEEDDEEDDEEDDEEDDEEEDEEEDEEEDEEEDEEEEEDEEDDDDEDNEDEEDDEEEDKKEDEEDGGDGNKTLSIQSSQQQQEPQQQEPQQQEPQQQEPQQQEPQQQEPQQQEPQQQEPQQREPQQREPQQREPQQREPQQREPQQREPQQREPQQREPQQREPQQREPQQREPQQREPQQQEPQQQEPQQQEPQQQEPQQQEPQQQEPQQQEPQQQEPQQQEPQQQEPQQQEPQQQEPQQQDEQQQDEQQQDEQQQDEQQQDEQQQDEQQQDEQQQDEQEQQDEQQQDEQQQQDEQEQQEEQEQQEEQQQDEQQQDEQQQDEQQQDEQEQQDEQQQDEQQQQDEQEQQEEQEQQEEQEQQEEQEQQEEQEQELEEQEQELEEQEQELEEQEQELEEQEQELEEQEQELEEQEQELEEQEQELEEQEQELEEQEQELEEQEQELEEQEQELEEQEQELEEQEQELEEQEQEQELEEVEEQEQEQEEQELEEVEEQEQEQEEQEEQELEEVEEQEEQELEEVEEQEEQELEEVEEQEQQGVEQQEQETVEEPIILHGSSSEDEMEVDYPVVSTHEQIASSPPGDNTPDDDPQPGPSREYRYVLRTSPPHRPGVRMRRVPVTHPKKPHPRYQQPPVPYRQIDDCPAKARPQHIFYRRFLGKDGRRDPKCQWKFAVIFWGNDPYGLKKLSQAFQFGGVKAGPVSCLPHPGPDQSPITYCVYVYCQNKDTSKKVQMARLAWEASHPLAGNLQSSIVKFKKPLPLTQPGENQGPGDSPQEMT
LYPLA1 counter = counter-screen for PME1 inhibitors: inhibitors of human LYPLA1. O75608. recombinant LYPLA1, FP-Rh probe fluorescence polarization. inhibition, % at 5.9 µM. actives 0.16% (n = 320,000). AID 2174;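 active = inhibition above the mean of all tested compounds plus 3 SD, set per campaign, cut at about 14% in these data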;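 also: inhibitors block serine hydrolase probe labeling of LYPLA1 so polarization falls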
ZTA DNA inh = counter-screen for EBNA-1 inhibitors: inhibitors of Epstein-Barr virus ZTA. P03206. ZTA-DNA binding, fluorescence polarization. inhibition, % at 11 µM. actives 0.15% (n = 320,000). AID 2234; in the data active = inhibition above about 33%
Numbers stand for hits; i = inactive; nt = no result shown; + = active, no number; ! = not active in a repeat. Shown are actives, neighbours in structure and some others; about 1.4% of the full set was active somewhere.

SMILES	LYPLA2 inh	EBNA-1 inhibitor	LANA-H2B inh	LYPLA1 counter	ZTA DNA inh
CCc1ccc(N2C(=O)CN(Cc3cccs3)C2=S)cc1	i	i	+	i	i
Cc1cccn2c(=O)c3cc(C(=O)NC4CCCC4)c(=N)n(CCc4ccccc4)c3nc12	i	i	14	i	i
O=C(Nc1ccc(Cl)cc1)NC1CCCC1Cc1ccco1 (stereo unspecified)	i	i	17	i	i
O=C(Nc1cccc(Cl)c1)C1CCCN(S(=O)(=O)c2ccc(F)cc2)C1 (stereo unspecified)	i	i	nt	i	i
Cc1ccc2nc(COc3ccc(Cl)cc3)cc(=O)n2c1	i	i	i	i	i
O=C(N/N=C/c1ccc(OCC(=O)N2CCCC2)cc1)C(=O)NC1CC1	i	i	26	i	i
CCCCC(C(=O)OCC)C(N)Cc1ccc(F)cc1 (stereo unspecified)	i	i	20.5	i	i
COC(=O)c1ccc(NC2=C(Cl)C(=O)OC2OC(=O)c2ccccc2)cc1 (stereo unspecified)	i	i	i	i	i
CC(C)n1cnnc1SCC(=O)NC(=O)c1ccccc1	i	i	i	i	i
O=C(N/N=C1\C(=O)c2cccc3cccc1c23)c1ccc(O)cc1	i	i	+	i	i
COc1ccc(N=CC2=C(Nc3ccc(OC)cc3)c3c(C)nn(-c4ccccn4)c3CC2)cc1	49	i	60	50	i
Cc1ccccc1Nc1nc(N)nc(CN(C)c2ccccc2)n1	i	i	28	i	i
O=C(Nc1ccc(Oc2c(F)c(F)c(F)c(F)c2F)cc1)OC1CCN2Cc3ccccc3N=C12 (stereo unspecified)	i	i	14.9	i	i
CN1C(=O)N(C)C2(c3ccccc3)Nn3c(s/c(=C/c4ccccc4F)c3=O)=NC12c1ccccc1 (stereo unspecified)	i	i	i	i	i
Cc1cc(=O)[nH]c(N)n1	i	i	13	i	i
CC(OC(=O)/C=C/c1ccco1)C(=O)NC1CCCCC1C (stereo unspecified)	i	nt	i	i	i
O=C(N=C1SC2CS(=O)(=O)CC2N1c1ccc(Cl)cc1Cl)C1CC1 (stereo unspecified)	i	i	i	i	i
Cc1ccccc1OCC1CN(CN2CCOCC2)C(=O)O1 (stereo unspecified)	i	i	24	i	i
CCn1ncc(C2=NOC(C(=O)NCc3ccc(Cl)cc3)C2)c1C (stereo unspecified)	i	i	58	i	i
CC(Oc1ccccc1)C(=O)NC1CC(C)(C)NC(C)(C)C1 (stereo unspecified)	i	i	17	i	i
Cc1ccc(/C=C2\SC(=S)N(CCC(=O)NNC(=O)c3cccc(O)c3)C2=O)cc1	i	i	i	i	i
O=C(COC(=O)CN1C(=O)c2ccccc2C1=O)NC1CCCC1	i	i	i	i	i
O=C(CSc1ccc(Br)cc1)Nc1ccc(N2CCOCC2)cc1	i	i	i	i	i
O=C(O)C1CSC(c2ccc3c(c2)OCO3)N1 (stereo unspecified)	i	i	22.3	i	i
N#C/C(=C/c1ccc(N2CCOCC2)o1)c1ccc(Cl)cc1	i	i	10.2	i	i
SMILES	LYPLA2 inh	EBNA-1 inhibitor	LANA-H2B inh	LYPLA1 counter	ZTA DNA inh
O=C1CC(c2ccc(F)cc2)CC(O)=C1C=NCCN1CCNCC1 (stereo unspecified)	i	i	17	i	i
COc1ccc(S(=O)(=O)N(C)CC(=O)N2CCCCCC2)cc1OC	i	i	i	i	i
NC(=O)C1CCN(C(=S)c2ccc(-c3ccc(Br)cc3)o2)CC1	i	i	14.1	i	i
CC(NC(=O)COC(=O)C1CCN(c2ccc(C(F)(F)F)cn2)CC1)c1ccc(F)cc1 (stereo unspecified)	i	nt	16.7	i	i
COc1cccc(CCNC(=O)CC2C(=O)NCCN2CC(C)(C)C)c1 (stereo unspecified)	i	i	17	i	i
COc1ccc2c(=O)c(-c3cnn(-c4ccccc4)c3)c(C)oc2c1	i	i	22	i	i
Nc1cc(OCC(F)(F)F)cc([N+](=O)[O-])c1	i	i	i	i	i
COc1cccc2c1NC(C(=O)O)C1CC=CC21 (stereo unspecified)	i	i	i	i	37.7
CC(=O)CSc1ncnc2scc(-c3ccc(F)cc3)c12	i	i	i	i	i
O=C(CCN1C(=O)CSc2ccccc21)Nc1ccc(C(F)(F)F)cc1	i	nt	nt	i	i
Cc1cccc(NC(=O)C2CCN(C(=O)c3ccccc3C)CC2)n1	i	nt	i	i	i
CCCCOC(=O)COc1ccc(Cl)cc1Cl	i	nt	13.9	i	i
Cc1c(Nc2cc(N3CCOCC3)c3nonc3c2[N+](=O)[O-])c(=O)n(-c2ccccc2)n1C	i	i	i	i	i
O=C(CN1C(=O)NC2(CCCC2)C1=O)Nc1ccccc1F	i	i	27.2	i	i
CC(C)c1cc(C(=O)Nc2cc(Cl)ccc2O)no1	i	i	12.6	i	i
Cc1ccc2c(c1)C1C=CCC1C(C(=O)O)N2 (stereo unspecified)	i	45.2	nt	i	i
O=C(NCc1ccccc1Cl)C1=CC=CN2CCS(=O)(=O)N=C12	i	nt	i	i	i
CCN(CC(=O)Nc1ccc(NC(C)=O)cc1)C(=O)c1cc(-c2ccccc2)nn1-c1ccccc1	i	i	i	i	i
COC(=O)c1cc(NC(=O)c2ccc([N+](=O)[O-])cc2)c(=O)oc1C	i	i	13.1	i	i
Cc1ccc(NC(=O)Nc2ccc(F)cc2F)c(OC(F)F)c1	i	i	102.5	i	i
CSc1ncccc1C(=O)Nc1nccs1	i	i	i	i	i
CCN1C(=NCC(C)C)N[C@@H](c2cccc(C(F)(F)F)c2)C(C(=O)OC)=C1C	i	i	13.1	i	i
N#CC(C#N)=c1ccc2c(c1)NC1(CCCCC1)N=2	i	37.6	i	i	40.2
CC(C)CSC1=NSC2=NC(=O)/C(=C\c3coc4ccccc4c3=O)C(=N)N12	i	i	60	i	i
COc1ccc(NS(=O)(=O)c2cc(NC(=O)/C=C/c3cccs3)ccc2N2CCOCC2)cc1	i	72.7	i	i	i
CC(C)(C)c1cc[n+](-c2[nH]c(=O)sc2/C=N/NC([S-])=Nc2ccccc2)cc1	i	i	42	i	i
COc1ccccc1CC(=O)Nc1ccc(S(=O)(=O)N2CC(C)CC(C)C2)cc1 (stereo unspecified)	i	nt	i	i	i
CC(NC(=O)COC(=O)C1CCN(c2ccc(C(F)(F)F)cn2)CC1)c1ccc(Br)cc1 (stereo unspecified)	i	i	i	i	i
CN(C)/C=C1\C=C2C(=O)c3ccccc3N2C1=O	i	i	150	i	i
